This is part of a sample that, as a whole, favours compounds with a hit. Of some 79,000 tested, about 15% had one in any assay. Unmarked numbers belong to inactive results. Active and inactive are the calls of the source. Rule as the data show it: active = growth inhibition above about 70%; inactive = the rest.
Assay: NCI Yeast Anticancer Drug Screen. Data for the mec2-1 strain (AID 157)
Settings: S. cerevisiae mec2-1 strain, at 50.0 µM, active compounds read high
Method in brief: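 Using mec2-1 yeast: add compound, measure growth, express inhibition versus vehicle-treated cultures.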

Row | SMILES | growth inhibition
1 | Cc1ccc(NC(=O)/C=C/c2ccccc2)cc1Cl | 14.2%
2 | COC(CCCl)c1ccc(C)cc1 (stereo not given) | -66.4%
3 | CC1CCCN2C(=O)CN(Cc3ccccc3)CC(=O)N12 (stereo not given) | -3.3%
4 | Cn1c(COc2ccc(/C=N\N3CCN(/N=C\c4ccc(OCc5c[n+]6ccccc6n5C)cc4)CC3)cc2)c[n+]2ccccc12 | 11.8%
5 | CC(=O)N1Cc2c(N)ncnc2C1C (stereo not given) | -9.45%
6 | C(#CCN1CCOCC1)CCCN1CCOCC1 | -38.7%
7 | COC(=O)c1nc(=S)[nH]c(C(=O)OC)c1C(=O)c1ccc(OC)cc1 | -17.6%
8 | CC1OS(=O)OC1C (stereo not given) | -23.6%
9 | O=C(NCCCl)c1ccc(F)cc1 | -4.65%
10 | CC(C)N(C(=O)C12CC3CC(CC(C3)C1)C2)C(C)C | 0.45%
11 | O=S(=O)(O)CCCC1S(=O)(=O)OCCOS1(=O)=O | -21.8%
12 | C[N+]([O-])(C/C=C/c1ccccc1)c1ccccc1 (stereo not given) | -2.3%
13 | CN(C)c1ccc(/C=C(\C#N)c2cccc(Br)c2)cc1 | -7.3%
14 | CC(C)CC(Br)C(=O)NCC(=O)NCC(=O)O (stereo not given) | -17.1%
15 | CC(C)(C)c1cc2c3c(c1)C(C(F)(F)F)(C(F)(F)F)OS3(=O)(O)OC2(C(F)(F)F)C(F)(F)F | 38.8%
16 | CC(C)(C)OC(=O)C1C(=O)CC(c2ccccc2)C1c1ccccc1 (stereo not given) | -3%
17 | COc1ccc(OC)c(NC(=O)Nc2ccc(I)cc2)c1 | 42%
18 | CC(=O)c1ccc(N=NN(C)C)cc1 | 1%
19 | COC1=c2\cccc\c2=c2/cccc/c2=c2\cccc\c2=N\1 | 13.1%
20 | CCc1c(C(=O)OC)c(C(=O)OC)c(-c2ccc(C)cc2)n1CCn1c(CC)c(C(=O)OC)c(C(=O)OC)c1-c1ccc(C)cc1 | 0.3%

Row | SMILES | growth inhibition
21 | COC(=O)c1ccccc1N=NNc1ccc(C(F)(F)F)c([N+](=O)[O-])c1 | -1.85%
22 | Nc1ncnc2c1nnn2CC(O)CO (stereo not given) | -19.2%
23 | CC1CCOC(/C=C/c2ccccc2)O1 (stereo not given) | -6.7%
24 | c1ccc(CC[n+]2ccncc2)cc1 | 6.8%
25 | CN(C)c1ccc(Cc2ccc(N(C)C)cc2[N+](=O)[O-])c([N+](=O)[O-])c1 | 11.2%
26 | CC12CCC(=O)C=C1CCC1C2C(=O)CC2(C)C1CCC2(O)C(=O)Cn1cc(F)c(=O)[nH]c1=O (stereo not given) | 9.5%
27 | Cc1cc(C)c(S(=O)(=O)O)cc1N | 2.1%
28 | COc1ccc(OC)c2c(Nc3ccc(S(=O)(=O)O)c4cc(S(=O)(=O)O)cc(S(=O)(=O)O)c34)cc(C)nc12 | -6.4%
29 | CCOC(=O)C1(C(=O)OCC)CCC(C(OC)OC)C(CC(=O)OC)C1 (stereo not given) | -15.7%
30 | N=C(N)SCCC(=O)CCSC(=N)N | 18.6%
31 | C[N+]1(C)CCC(C(=O)c2ccccc2)CC1 | 4.95%
32 | CN(C(=O)/C=C/c1ccccc1)c1ccccc1 | 13.4%
33 | C=CS(=O)(=O)CCOc1ccc(Cl)cc1Cl | 99.2% (active)
34 | CC1CCCC2(C)CCC(=O)C=C12 (stereo not given) | 6.75%
35 | O=C1c2ccccc2CN1c1ccccc1 | -25.6%
36 | COC(=O)c1nsc(OC)c1Cl | -11.5%
37 | CCN(CC)CCOC(=O)c1ccc(N=C/C=C/C(C#N)=C/NOC)cc1 | 27.4%
38 | CCOc1ccc2nc(NC(=O)/C(CC(=O)CC(C3=C(O)c4ccccc4CC3=O)c3ccccc3)=N\O)sc2c1 (stereo not given) | -7%
39 | Cc1csc2nc(-c3ccco3)nn12 | -23.9%
40 | Cc1ccc2snc(C(=O)O)c2c1[N+](=O)[O-] | 0.65%

Assay: NCI Yeast Anticancer Drug Screen. Data for the sgs1 mgt1 strain (AID 161);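 also: 0% = growth of cultures given vehicle only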
Settings: S. cerevisiae sgs1 mgt1 strain, at 50.0 µM, active compounds read high
Method in brief: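 Percent growth inhibition was derived by comparing compound-exposed mutant yeast with vehicle-exposed cultures. The strain carries alterations in DNA damage repair.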

Row | SMILES | growth inhibition
41 | Cc1ccc(NC(=O)/C=C/c2ccccc2)cc1Cl | 8.15%
42 | COC(CCCl)c1ccc(C)cc1 (stereo not given) | -24%
43 | CC1CCCN2C(=O)CN(Cc3ccccc3)CC(=O)N12 (stereo not given) | -8.55%
44 | Cn1c(COc2ccc(/C=N\N3CCN(/N=C\c4ccc(OCc5c[n+]6ccccc6n5C)cc4)CC3)cc2)c[n+]2ccccc12 | 29.6%
45 | CC(=O)N1Cc2c(N)ncnc2C1C (stereo not given) | -18.8%
46 | C(#CCN1CCOCC1)CCCN1CCOCC1 | -2.45%
47 | COC(=O)c1nc(=S)[nH]c(C(=O)OC)c1C(=O)c1ccc(OC)cc1 | -10.2%
48 | CC1OS(=O)OC1C (stereo not given) | -2.4%
49 | O=C(NCCCl)c1ccc(F)cc1 | -12.4%
50 | CC(C)N(C(=O)C12CC3CC(CC(C3)C1)C2)C(C)C | 8.05%
51 | O=S(=O)(O)CCCC1S(=O)(=O)OCCOS1(=O)=O | -8.4%
52 | C[N+]([O-])(C/C=C/c1ccccc1)c1ccccc1 (stereo not given) | -2.65%
53 | CN(C)c1ccc(/C=C(\C#N)c2cccc(Br)c2)cc1 | 3.1%
54 | CC(C)CC(Br)C(=O)NCC(=O)NCC(=O)O (stereo not given) | -5.35%
55 | CC(C)(C)c1cc2c3c(c1)C(C(F)(F)F)(C(F)(F)F)OS3(=O)(O)OC2(C(F)(F)F)C(F)(F)F | 15.8%
56 | CC(C)(C)OC(=O)C1C(=O)CC(c2ccccc2)C1c1ccccc1 (stereo not given) | 1.25%
57 | COc1ccc(OC)c(NC(=O)Nc2ccc(I)cc2)c1 | 33.9%
58 | CC(=O)c1ccc(N=NN(C)C)cc1 | -2.65%
59 | COC1=c2\cccc\c2=c2/cccc/c2=c2\cccc\c2=N\1 | 11.4%
60 | CCc1c(C(=O)OC)c(C(=O)OC)c(-c2ccc(C)cc2)n1CCn1c(CC)c(C(=O)OC)c(C(=O)OC)c1-c1ccc(C)cc1 | -26.1%

Row | SMILES | growth inhibition
61 | COC(=O)c1ccccc1N=NNc1ccc(C(F)(F)F)c([N+](=O)[O-])c1 | 16.1%
62 | Nc1ncnc2c1nnn2CC(O)CO (stereo not given) | -17.4%
63 | CC1CCOC(/C=C/c2ccccc2)O1 (stereo not given) | 5.7%
64 | c1ccc(CC[n+]2ccncc2)cc1 | -8.4%
65 | CN(C)c1ccc(Cc2ccc(N(C)C)cc2[N+](=O)[O-])c([N+](=O)[O-])c1 | 19.9%
66 | CC12CCC(=O)C=C1CCC1C2C(=O)CC2(C)C1CCC2(O)C(=O)Cn1cc(F)c(=O)[nH]c1=O (stereo not given) | 32.8%
67 | Cc1cc(C)c(S(=O)(=O)O)cc1N | 6.1%
68 | COc1ccc(OC)c2c(Nc3ccc(S(=O)(=O)O)c4cc(S(=O)(=O)O)cc(S(=O)(=O)O)c34)cc(C)nc12 | 9.25%
69 | CCOC(=O)C1(C(=O)OCC)CCC(C(OC)OC)C(CC(=O)OC)C1 (stereo not given) | -5.2%
70 | N=C(N)SCCC(=O)CCSC(=N)N | 33.6%
71 | C[N+]1(C)CCC(C(=O)c2ccccc2)CC1 | 5.6%
72 | CN(C(=O)/C=C/c1ccccc1)c1ccccc1 | 49.5%
73 | C=CS(=O)(=O)CCOc1ccc(Cl)cc1Cl | 99.7% (active)
74 | CC1CCCC2(C)CCC(=O)C=C12 (stereo not given) | -12.5%
75 | O=C1c2ccccc2CN1c1ccccc1 | -3.25%
76 | COC(=O)c1nsc(OC)c1Cl | 15.8%
77 | CCN(CC)CCOC(=O)c1ccc(N=C/C=C/C(C#N)=C/NOC)cc1 | 9.85%
78 | CCOc1ccc2nc(NC(=O)/C(CC(=O)CC(C3=C(O)c4ccccc4CC3=O)c3ccccc3)=N\O)sc2c1 (stereo not given) | -12.6%
79 | Cc1csc2nc(-c3ccco3)nn12 | 4.55%
80 | Cc1ccc2snc(C(=O)O)c2c1[N+](=O)[O-] | 4.1%
